Pf growth 48h: P. falciparum growth inhibition at 48 hours (one generation). P. falciparum luciferase growth in erythrocytes, 48 h. Potency, µM (titrated, usually from 28.7 µM), most hits filed as inhibitors. 310,000 tested, 5.9% active
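Read-out is firefly luciferase luminescence from an integrated reporter in P. falciparum, so falling signal marks reduced parasite growth. Infected erythrocytes were at 2% hematocrit and 0.1% parasitemia (final) in Albumax-supplemented RPMI 1640.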
Pf growth 96h: inhibits malaria parasite growth, 96 h; 320,000 tested, 6.9% active; P. falciparum luciferase reporter growth, 96 h; AID 504834; Potency, µM (doses to about 28.7 µM), usual class: inhibitors
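Cell-based qHTS: luciferase-tagged P. falciparum in erythrocytes (2% hematocrit, 0.05% parasitemia final) incubated with compounds for 96 hours, 37 C, 5% CO2; luciferase detection reagent then added and luminescence measured.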
Cycloheximide cs: affects cycloheximide protein synthesis inhibition readout, counter-screen; cell reporter, cycloheximide protein synthesis inhibition counterscreen; max response, %; 300,000 tested, 12% active; AID 2314; in the data active = max response mostly above about 13%, no sharp cut-off; inactive = mostly below about 14%; note: read at 38.3 µM for the half of the compounds with a filed dose
Shiga inhibitor: blocks Shiga toxin action in Vero cells; Vero cells, Shiga toxin protein synthesis inhibition reporter; inhibition, % at 38.7 µM; 290,000 tested, 9.2% active; AID 2315; in the data active = inhibition mostly above about 28%, no sharp cut-off; inactive = mostly below about 43%
Of the large screens only hits and unclear results are named; the others gave an inactive call. Most compounds without a hit are left out; they make up all but 21% or so of the library. Unless noted, calls come from the whole dose curve; as a rule, active = well fitted inhibition curve with a large enough effect; inconclusive = small, poorly fitted or top-dose-only effect, or another doubt; inactive = no such curve, though single readings can be large or run the other way.

CCN1CCN(S(=O)(=O)c2ccc(C(C)(C)C)cc2)CC1	Pf growth 96h inconclusive
O=C(Nc1cccc(C(F)(F)F)c1)c1cccnn1	none
COc1cc(-c2noc(-c3cccs3)n2)cc(OC)c1OC	Pf growth 48h inconclusive, Pf growth 96h inconclusive
O=C(Nc1ccc(F)cc1)Nc1ccc2c(c1)CCC2	Cycloheximide cs 49, Shiga inhibitor 68
Cc1cc(C(=O)Nc2ccccc2C)n(-c2ccccc2)n1	none
CC(C)Oc1ccc(C(=O)Nc2ccccc2N2CCOCC2)cc1	Pf growth 48h inconclusive
Cc1ccc(C)n1-c1ccc(C(=O)Nc2ccccc2F)cc1	Cycloheximide cs 57, Shiga inhibitor 102
CCO[C@H]1OC(C(=O)N2CCN(Cc3ccccc3)CC2)=C[C@@H](c2ccc(C(F)(F)F)cc2)[C@@H]1CCCO	Pf growth 48h inconclusive, Pf growth 96h 1.5µM
O=C(O)CSCc1cnn(-c2ccccc2)c1-n1cccc1	Pf growth 48h 10µM
N=c1c(C(=O)NC2CCCCC2)cc2c(=O)n3ccccc3nc2n1Cc1ccco1	Pf growth 48h 3.7µM
Cc1ccc(NC2=NCC(=O)N2C2CCCC2)c(C)c1	none
CC(=O)Nc1cc(-c2ccccc2)ccc1O	Pf growth 48h inconclusive
CCOC(=O)c1sc2nc(NC(=O)C3CC3)sc2c1C	Pf growth 96h inconclusive (no result: Pf growth 48h)
CCOC(=O)c1ccc(Oc2nc(NC)nc(OC)n2)cc1	Pf growth 48h 13.1µM
O=C(NNC(=O)c1ccccc1Cl)c1cccs1	Pf growth 96h inconclusive, Shiga inhibitor 35
CSc1ccccc1NC(=O)c1ccco1	Pf growth 96h inconclusive (no result: Pf growth 48h)
COc1ccccc1N(CC(=O)NC1CCCCC1)C(=O)CCC(=O)Nc1nccs1	Pf growth 48h inconclusive, Pf growth 96h inconclusive
COc1cc(-c2nc3ccccn3c2/N=C/c2ccccc2)ccc1O	none
Oc1ccc(C[C@H]2CNCCN2CCc2cc(C(F)(F)F)cc(C(F)(F)F)c2)cc1	Pf growth 48h 9.28µM, Pf growth 96h inconclusive (no result: Cycloheximide cs, Shiga inhibitor)
CCCCCn1cnc2sc(CC)cc2c1=O	Cycloheximide cs 66.2, Shiga inhibitor active
CN1CCN(c2nc3c(c(=O)[nH]c(=O)n3C)n2CCCSc2ncccn2)CC1	Pf growth 96h 13.1µM
Cc1cccn2cc(CCNC(=O)c3cccs3)nc12	Cycloheximide cs 18.5
CCOC(=O)c1sc(=S)n(-c2ccc(Cl)cc2)c1C	Pf growth 48h 5.22µM, Pf growth 96h inconclusive
Cc1ccc(NC(=O)CNC(=O)c2cccs2)c(O)c1	Pf growth 96h inconclusive (no result: Cycloheximide cs, Shiga inhibitor)
O=C(NCCC1=CCCCC1)c1ccc2c(c1)N(Cc1ccccc1)C(=O)CS2	Pf growth 96h 5.86µM (no result: Pf growth 48h)
Cc1noc(C)c1-c1ccc2ncnc(NCc3ccc(-c4ccccc4)cc3)c2c1	Cycloheximide cs 37.6, Shiga inhibitor 47.6 (no result: Pf growth 48h, Pf growth 96h)
Clc1ccc(CN2CCCCCCC2)cc1Cl	none
COc1ccc(-c2[nH]ncc2CN(C)CCCN2CCOCC2)cc1F	Pf growth 96h inconclusive
CC(C)(C)S(=O)(=O)c1cnc2c(-c3ccc(Cl)cc3)cnn2c1N	none
Cc1cccc(NC(=O)c2ccc(N3C(=O)C4C5C=CC(C6CC56)C4C3=O)cc2)c1 (stereo not given)	Pf growth 48h inconclusive
C=CCOC(=O)C1=C(C)NC(=O)NC1c1cc(Cl)cc(Cl)c1OC (stereo not given)	Pf growth 96h inconclusive
C=CCN(CC=C)C(=O)C1CCN(Cc2ccc(OCc3ccccc3)cc2)CC1	Pf growth 48h inconclusive, Cycloheximide cs 18 (no result: Shiga inhibitor)
C=CCn1c(SCC(=O)NCC2CCCO2)nc2scc(-c3ccccc3)c2c1=O (stereo not given)	Pf growth 48h inconclusive
COc1ccc(-c2c(C#N)c(N)nc3c2c(=O)n(C)c(=O)n3C)cc1	Pf growth 96h inconclusive
Cc1ccc(-c2csc(/C(C#N)=C(\O)CN3CCN(C(=O)c4ccco4)CC3)n2)cc1	none (no result: Pf growth 96h)
CC1CCC/C(=C\Nc2ccccc2C(=O)O)C1=O (stereo not given)	Pf growth 96h inconclusive
COc1ccc(C2=NOC(Cn3nc(C(=O)NCc4ccco4)cc3-c3ccccc3)C2)cc1 (stereo not given)	Pf growth 48h 13µM, Pf growth 96h 10µM (no result: Cycloheximide cs, Shiga inhibitor)
Oc1ccc(/C=C/c2ccnc3ccccc23)cc1	Pf growth 48h inconclusive, Cycloheximide cs 110.9, Shiga inhibitor 108.6
CCn1c(CNC(=O)COc2ccc(C(C)C)cc2)nnc1SCC(=O)Nc1ccc(F)cc1	Pf growth 96h 8.3µM (no result: Pf growth 48h)
CS(=O)(=O)N(CC(=O)Nc1ccccc1-c1ccccc1)c1ccccc1	Pf growth 96h inconclusive
CCOC(=O)N1CCc2c(sc(NC(=O)c3ccc(S(=O)(=O)N4CCCC4)cc3)c2C#N)C1	Pf growth 48h 12µM, Pf growth 96h inconclusive
COc1ccc(-n2nc(C(=O)NCC(=O)NCc3ccc(F)cc3)c3ccccc3c2=O)cc1OC	none
O=C(c1cc(S(=O)(=O)N2CCCCC2)ccc1N1CCOCC1)N1CCN(Cc2ccccc2)CC1	Pf growth 48h inconclusive
Cc1cc2c(=O)n(C)c(SCC(=O)Nc3ccccc3)nc2s1	Pf growth 48h inconclusive, Cycloheximide cs 22, Shiga inhibitor 55
C=CCC1(CC=C)CCCN1C(=O)c1cc(COc2cncc(Cl)c2)on1	Pf growth 48h inconclusive, Pf growth 96h inconclusive, Cycloheximide cs 36.1, Shiga inhibitor 34.6
COc1ccc(C(=O)c2ccc(OC)cc2O)c(O)c1	Pf growth 48h inconclusive
Cc1cc(C)cc(NC(=O)COC(=O)c2n[nH]c3ccccc23)c1	Shiga inhibitor 65
O=C(c1ccccc1Cl)N1CCC(N2CCC(C(=O)N3CCCC3)CC2)CC1	Pf growth 96h inconclusive, Cycloheximide cs 23.7
CCCCc1cc(=O)oc2cc(C)cc(OCC(=O)NC(Cc3ccc(Cl)cc3)C(=O)O)c12 (stereo not given)	none
CCOC(=O)Cn1nc(C)n(-c2ccc(F)cc2)c1=O	none
CCOC(=O)c1sc(NC(=O)c2ccco2)c(C#N)c1C	none
Cc1noc(C)c1COC(=O)c1ccccc1Oc1ccccc1	Pf growth 96h 13.1µM
COc1ccc(C(=O)N2CCC3(CC2)NCCc2[nH]cnc23)cc1OC	none
CN1C(=O)C(C)(C)c2cc(S(=O)(=O)N3CCC(C(=O)Nc4ccc(Cl)cc4)CC3)ccc21	none
COc1ccccc1Cn1nc(C(=O)O)c2ccccc2c1=O	Cycloheximide cs 20, Shiga inhibitor 43
Cc1cnc(C(=O)NCC(c2ccccc2)c2ccccc2)cn1	none
Cc1ccc(N=Nc2ccc(N)cc2C)c(S(N)(=O)=O)c1	Cycloheximide cs 65, Shiga inhibitor 94
CC1CCc2cc(F)ccc2N1C(=O)CSc1nnc2c(n1)[nH]c1ccc(F)cc12 (stereo not given)	Pf growth 48h 1µM, Pf growth 96h inconclusive
Cc1cc(/C=C2\SC(=O)NC2=O)c(C)n1-c1ccc(N2CCOCC2)cc1	Pf growth 48h 10.4µM, Pf growth 96h inconclusive
COc1ccc(C(=O)Oc2cc(C)c(CN3CCOCC3)cc2C)cc1OC	Pf growth 48h inconclusive
COc1ccccc1C(=O)NNC1=C(C(=O)C(F)(F)F)CCC1	Cycloheximide cs 17, Shiga inhibitor 84
Cc1ccc(C)c(OCC(=O)Nc2cccc(C(=O)O)c2)c1C	Cycloheximide cs 41 (no result: Pf growth 96h)

From PubChem
